CYP2C19 inh = blockers of cytochrome P450 2C19 activity – biochemical, luminescence, ADME assay, primary screen | inhibition, % at 5 µM | CYP2C19 Supersomes, luciferin-H EGE luminescence, 30 min | 96,000 compounds, 21% hits | P33261 | AID 778, 2007;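 active = CYP2C19 inhibition above a set limit at 5 µM in the primary screen, cut at about 50% in these data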
Target sequence (P33261 whole entry, looked up): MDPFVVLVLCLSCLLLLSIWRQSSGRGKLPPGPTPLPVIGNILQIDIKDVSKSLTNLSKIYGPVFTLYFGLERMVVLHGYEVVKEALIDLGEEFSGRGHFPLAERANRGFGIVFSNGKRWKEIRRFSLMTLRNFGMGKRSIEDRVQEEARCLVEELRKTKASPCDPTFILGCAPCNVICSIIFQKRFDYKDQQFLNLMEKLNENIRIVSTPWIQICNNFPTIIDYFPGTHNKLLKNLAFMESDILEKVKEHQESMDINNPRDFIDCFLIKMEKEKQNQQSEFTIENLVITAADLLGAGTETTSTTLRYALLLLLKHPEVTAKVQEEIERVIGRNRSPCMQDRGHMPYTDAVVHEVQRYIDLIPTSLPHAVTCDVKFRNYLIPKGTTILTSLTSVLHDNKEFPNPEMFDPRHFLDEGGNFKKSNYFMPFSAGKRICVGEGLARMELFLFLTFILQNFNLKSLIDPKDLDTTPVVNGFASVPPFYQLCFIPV
CYP2C9 activ = human CYP2C9 activators, primary screen, biochemical, luminescence; 96,000 compounds, 1.4% hits; recombinant CYP2C9, luciferin-H conversion; stronger effect = higher value; factor 1 = untreated enzyme, 0 = blocked; activation factor at 5 µM; AID 1024, 2008;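 active = activation factor of 2 or more for CYP2C9 at a 5 µM dose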
Mac1 fbg enh = enhancers of CD11b/CD18 adhesion to fibrinogen, primary screen, K562 cells, luminescence; activation, % at 10 µM; 93,000 compounds, 0.07% hits; ATPlite luminescence; Integrin beta-2 (Homo sapiens) + Integrin alpha-M (Homo sapiens), P05107+P11215; AID 1499, 2009;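 active = 10 µM primary screen giving 50% or more activity, confirmed by 40% or more on retest at that dose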
CYP2C19 act = human CYP2C19 activators, primary screen, biochemical, luminescence; 96,000 tested, under 10 active; AID 1025, 2008; Cytochrome P450 2C19 (Homo sapiens), P33261; recombinant CYP2C19, luciferin-H EGE luminescence; stronger effect = higher value; 0 = fully inhibited enzyme, 1 = untreated enzyme; activation factor at 5 µM;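 active = activation factor of at least 2 at 5 µM in the primary screen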
CYP2C9 inh = blockers of cytochrome P450 2C9 activity – biochemical, luminescence, ADME assay, primary screen | P11712 | CYP2C9 Supersomes, luciferin-H conversion | inhibition, % at 5 µM | 96,000 compounds, 20% hits | AID 777, 2007;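 active = blocking of liver enzyme CYP2C9 beyond about 50% at 5 µM, limit read from the data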
CD11b adhes inh = inhibitors of CD11b/CD18 adhesion to fibrinogen, primary screen, K562 cells, luminescence; Integrin beta-2 (Homo sapiens) + Integrin alpha-M (Homo sapiens), P05107+P11215; ATPlite luminescence; Mn2+ added to activate the integrin; inhibition, % at 10 µM; 93,000 compounds, 0.54% hits;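 active = primary inhibition of 50% or more at 10 µM, then 40% or more on retest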
Numbers stand for hits; - = inactive; . = no result shown. This is a sample that favours compounds with a hit; in the whole collection about 28% have one here.

SMILES	CYP2C19 inh	CYP2C9 activ	Mac1 fbg enh	CYP2C19 act	CYP2C9 inh	CD11b adhes inh
CCCCCCN=C(C)c1c(O)n(CCCC)c(=O)[nH]c1=O	55	-	-	-	66	-
Cc1ccc(N2C(=O)NC(=O)C(CCc3ccccn3)(Cc3cccc(Cl)c3Cl)C2=O)cc1 (centres undefined)	.	.	-	.	.	-
Cn1c(=O)cc(SCC(=O)N2CCC3(CC2)OCCO3)c2ccccc21	-	2.1	-	-	-	-
COCCCNC(=O)c1c(NC(=O)c2ccccc2Cl)n(Cc2ccccc2)c2nc3ccccc3nc12	-	-	-	-	-	-
C=CCn1c(O)c(C(=O)CCCCCC)c(=O)[nH]c1=O	-	-	-	-	57	-
CCOc1ccc(-n2c(O)c(C=Nc3ccc(N4CCOCC4)cc3)c(=O)[nH]c2=O)cc1	-	-	-	-	-	-
FC(F)(F)C1=NC(C(F)(F)F)=NP(N2CCOCC2)(N2CCOCC2)=N1	-	-	-	-	-	-
CCCCn1c(O)c(C=NC2CC3CCC2(C)C3(C)C)c(=O)[nH]c1=O (centres undefined)	-	-	-	-	-	-
CCCCn1c(O)c(C(C)=NCCCn2ccnc2)c(=O)[nH]c1=O	-	-	-	-	90	-
COc1ccc(C2SCC(=O)Nc3c2c(C)nn3C2CCOC(C)(C)C2)cc1 (centres undefined)	-	-	.	-	-	.
CCc1cc2c(s1)NC(=O)CN=C2c1cccs1	-	-	-	-	-	-
C=CCn1c(O)c(C(C)=NCCCO)c(=O)[nH]c1=O	-	-	.	-	-	.
Cc1ccc2c(c1)CC1(CN2C)C(=O)NC(=O)N(c2ccc(C)c(C)c2)C1=O (centres undefined)	53	-	-	-	86	-
CN(C)C1(c2nnnn2CCOC(=O)Nc2ccc(Cl)cc2)CCCCC1	100	-	-	-	87	-
O=C(COc1ccccc1)N1CCN(Cc2c[nH]c3ccccc23)CC1	-	-	-	-	-	-
O=C(Cc1ccccc1)N1CCN(Cc2c[nH]c3ccccc23)CC1	62	-	-	-	-	-
CC1=CC(C)C(COC(N)=O)(COC(N)=O)C(C)C1 (centres undefined)	-	-	-	-	-	-
O=c1[nH]c(=O)n(CCC2=CCCCC2)c(O)c1C=NC1CCN(Cc2ccccc2)CC1	-	-	-	-	80	-
Cc1cc2c(C(F)(F)F)cc(=O)oc2c2c1NCCC2	-	2.4	.	-	-	.
CC1CCC(C(C)C)C(OP(N)(=O)c2ccccc2)C1 (centres undefined)	83	-	-	-	65	-
CP(=O)(O)CCCN	61	-	-	-	-	-
Cn1c2ccccc2c2c(C(=O)N3CCC4(CC3)OCCO4)cn(C3CCCC3)c(=O)c21	-	-	-	-	72	-
Cn1cc(CCC(=O)N2CCC3(CC2)OCCO3)c2ccccc21	98	-	-	-	-	-
COc1cc(C2SCC(=O)Nc3c2c(C)nn3-c2ccccc2)cc(OC)c1OC (centres undefined)	79	-	-	-	69	-
CCOP(=O)(OCC)C(NC(C)=O)C(Cl)(Cl)Cl (centres undefined)	-	-	.	-	-	.
SMILES	CYP2C19 inh	CYP2C9 activ	Mac1 fbg enh	CYP2C19 act	CYP2C9 inh	CD11b adhes inh
CCCCCCn1c(O)c(C=NC2CCN(Cc3ccccc3)CC2)c(=O)[nH]c1=O	-	-	-	-	73	-
Cc1nn(-c2ccccc2)c2c1C(c1ccc3c(c1)OCO3)SCC(=O)N2 (centres undefined)	90	-	-	-	90	-
CN(C)C1=NC(N(C)C)=NP(N(C)C)(N(C)C)=N1	-	-	-	-	-	-
FC(F)(F)c1ccc2c(c1)NP(=S)(N1CCOCC1)c1nccn1-2 (centres undefined)	61	-	-	-	-	-
Cn1c[n+](C)cc1C(O)c1ccccc1 (centres undefined)	-	-	-	-	-	-
O=C(Cc1cccs1)N1CCC2(CC1)OCCO2	80	-	-	-	-	-
O=C(COC(=O)Cc1ccccc1)Nc1ncc(Cl)cc1Cl	58	-	-	-	-	-
Cc1ccc2c(c1)CC1(CN2C)C(=O)NC(=O)N(c2ccccc2C)C1=O (centres undefined)	-	-	-	-	-	-
Nc1ccccc1C(=O)OCCOc1ccccc1	92	-	-	-	74	-
c1ccc(C2CC3CC4(CCCC4)N2O3)cc1 (centres undefined)	-	-	-	-	-	-
Cc1ccc(CN2C(=O)NC(=O)C3(Cc4c(nc5ccccn5c4=O)N4CCCCCC43)C2=O)cc1 (centres undefined)	-	-	-	-	-	-
FC(F)(F)c1ccc2c(c1)N(CCCN1CCN(CCCl)CC1)c1ccccc1S2	50	-	-	-	-	-
CCOc1c(P(=S)(N(C)C)N(C)C)c(C)nn1-c1ccccc1	89	-	-	-	78	-
CC12CN3CC(c4ccccc4)(CN(C1)C31CCCCC1)C2=O	-	-	-	-	-	-
CCOc1ccccc1N1C(=O)NC(=O)/C(=C/c2ccc3c4c(cccc24)CC3)C1=O	-	4.1	.	-	-	.
CCN(CC)P(=O)(NC(=O)C(Cl)(Cl)Cl)N(CC)CC.[Cl-].[Cl-].[Cl-].[Nd+3]	-	-	-	-	90	-
CC1CN=C(Nc2ccc(N(C)C)cc2)S1 (centres undefined)	56	-	-	-	-	-
O=C1Nc2ccccc2/C1=C/c1cnc[nH]1	99	-	.	-	92	.
COCCNC(=O)c1c(NC(=O)c2ccco2)n(Cc2ccccc2)c2nc3ccccc3nc12	-	-	-	-	76	-
Cc1ccccc1C1=NCC(=O)N(CC(=O)N2CCCCC2)c2sc(C)c(C)c21	-	-	-	-	-	-
CC1CCCC(NC(=O)COC(=O)Cc2ccccc2)C1C (centres undefined)	-	-	-	-	-	-
COC(=O)C(O)(c1ccc2c(c1)CCCN2)C(F)(F)F (centres undefined)	-	-	-	-	-	-
CCCCn1c(O)c(C(CC)=Nc2cccc(C(=O)O)c2)c(=O)[nH]c1=O	-	-	.	-	-	.
COP(=S)(OC)SCN1C(=O)c2ccccc2C1=O	98	-	-	-	71	-
Cc1nn(C2CCOC(C)(C)C2)c2c1C(c1ccc3c(c1)OCO3)SCC(=O)N2 (centres undefined)	-	-	-	-	-	-
CN(C)C1(c2nnnn2-c2ccc(Cl)cc2)CCCCC1	93	-	-	-	-	-

Bioassay records as filed in PubChem.
